From the supplement of paper PMC9262897, “Low-cost anti-mycobacterial drug discovery using engineered E. coli” (Nature Communications, 2022)
Where a name gives a salt, the structure may show the parent alone. ± gives the standard deviation of the averaged measurements.

Each compound was assayed on E. coli TESEC Mtb Asd (assay: growth (OD600 after 10 h); higher = more growth (less inhibition)). Conditions: arabinose induction (level): Low; compound 0.1 mM; raw OD600 reference: median of DMSO wells 0.417, cell-free background 0.041.
Protocol: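 TESEC E. coli strains in which the native enzyme is deleted and replaced by arabinose-inducible Mtb Asd, DapB, CysH or TrpD, each grown in its selective medium. Strains were screened against the Prestwick library at 0.1 mM and 1% DMSO in 384-well format at low and high arabinose induction. Growth is read as OD600 after 10 h in triplicate.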

Question: Which growth does the source give for `O=C1OC(CN2CCOCC2)CN1/N=C/c1ccc([N+](=O)[O-])o1` (centres undefined) [Furaltadone hydrochloride] here?
Answer: 0.0559 ± 0.0011

Question: For `CN(C)CCCN1c2ccccc2CCc2ccccc21` [Imipramine hydrochloride], which growth is on record?
Answer: 0.363 ± 0.063

Question: `CCOC(=O)O[C@]1(C(=O)OCCl)CC[C@H]2[C@@H]3CCC4=CC(=O)C=C[C@]4(C)[C@H]3[C@@H](O)C[C@@]21C` [Loteprednol etabonate] was tested. Which growth did it give?
Answer: 0.26 ± 0.14

Question: `CCCNC(C)C(=O)Nc1ccccc1C` (centres undefined) [Prilocaine hydrochloride] was tested. Which growth did it give?
Answer: 0.408 ± 0.031

Question: With `NS(=O)(=O)c1cc2c(cc1Cl)NCNS2(=O)=O` [Hydrochlorothiazide] as the compound, how does the growth read?
Answer: 0.408 ± 0.031

Question: How did the growth turn out when `Cc1cc2c(s1)Nc1ccccc1N=C2N1CCN(C)CC1` [Olanzapine] was run?
Answer: 0.457 ± 0.018

Question: For `Nc1ccc(C(=O)O)c(O)c1` [4-aminosalicylic acid], which growth is on record?
Answer: 0.377 ± 0.086

Question: How did the growth turn out when `CC(=O)Oc1ccc(C(c2ccc(OC(C)=O)cc2)c2ccccn2)cc1` [Bisacodyl] was run?
Answer: 0.24 ± 0.028

Question: Which growth does the source give for `CN(Cc1cnc2nc(N)nc(N)c2n1)c1ccc(C(=O)N[C@@H](CCC(=O)O)C(=O)O)cc1` (racemic) [Amethopterin (R,S)] here?
Answer: 0.368 ± 0.029

Question: How did the growth turn out when `CC(C(=O)O)c1ccc(C(=O)c2ccccc2)s1` (centres undefined) [Tiaprofenic acid] was run?
Answer: 0.285 ± 0.099

Question: How did the growth turn out when `Nc1c2ccccc2nc2ccccc12` [Aminacrine] was run?
Answer: 0.0513 ± 0.004

Question: `CCCC(CCC)C(=O)O` [Valproic acid] was tested. Which growth did it give?
Answer: 0.404 ± 0.047

Question: How did the growth turn out when `Cc1[nH]cnc1CN1CCc2c(c3ccccc3n2C)C1=O` [Alosetron hydrochloride] was run?
Answer: 0.263 ± 0.027

Question: With `CN(C)c1nc(N(C)C)nc(N(C)C)n1` [Altretamine] as the compound, how does the growth read?
Answer: 0.436 ± 0.037
